Source: PubChem BioAssay (NCI)
Compounds without any hit were thinned out: in the full panel of roughly 79,000, 15% have a hit. Calls of active or inactive are those of the source. Cut-off read from the data, not from the text of the source: active = growth inhibition above about 70%; inactive = the rest.

What was measured:
[1] = NCI Yeast Anticancer Drug Screen. Data for the rad52 strain (AID 147);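 note: 0% = growth of vehicle-treated control cultures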; conditions: S. cerevisiae rad52 mutant growth inhibition, stronger effect = higher value
Method in brief: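 Vehicle-treated cultures served as the reference for growth inhibition of compound-exposed yeast bearing a DNA repair mutation.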

[2] = NCI Yeast Anticancer Drug Screen. Data for the wt1 strain (AID 149);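 note: 0% = growth of vehicle-treated wt1 cultures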; conditions: S. cerevisiae wt1 strain (SPY 50644) growth inhibition, stronger effect = higher value
Method in brief: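 Each compound is tested on wt1 yeast and the loss of growth versus vehicle gives the inhibition value.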

[3] = NCI Yeast Anticancer Drug Screen. Data for the rad50EPP+ strain (AID 151);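 note: 0% = growth of vehicle-treated control cultures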; conditions: S. cerevisiae rad50 mutant strain, stronger effect = higher value
Method in brief: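 In this screen, rad50EPP+ yeast were exposed to compounds. Growth inhibition was scored against vehicle-treated controls.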

[4] = NCI Yeast Anticancer Drug Screen. Data for the mgt1 strain (AID 153); conditions: S. cerevisiae mgt1 mutant growth inhibition, stronger effect = higher value
Method in brief: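 mgt1 strain exposed; growth vs vehicle control recorded as inhibition.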

[5] = NCI Yeast Anticancer Drug Screen. Data for the rad50 strain (AID 155);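 note: 0% = growth of vehicle-only cultures of the same strain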; conditions: S. cerevisiae rad50 strain growth inhibition, stronger effect = higher value
Method in brief: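 Vehicle-treated cultures provide the reference for the growth inhibition reported for compound-exposed, repair-deficient yeast.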

[6] = NCI Yeast Anticancer Drug Screen. Data for the mec2-1 strain (AID 157); conditions: S. cerevisiae mec2-1 strain, stronger effect = higher value
Method in brief: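 Vehicle-treated cultures served as reference for growth inhibition of compound-exposed mec2-1 yeast.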

[7] = NCI Yeast Anticancer Drug Screen. Data for the rad14 strain (AID 159);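 note: 0% = growth of vehicle-treated control cultures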; conditions: S. cerevisiae rad14 strain growth inhibition, stronger effect = higher value
Method in brief: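 Inhibition of growth is reported for a repair-deficient yeast mutant following compound treatment, calculated relative to cultures that received vehicle.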

[8] = NCI Yeast Anticancer Drug Screen. Data for the sgs1 mgt1 strain (AID 161);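 note: 0% = growth of cultures given vehicle only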; conditions: S. cerevisiae sgs1 mgt1 strain, stronger effect = higher value
Method in brief: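 Mutant yeast exposed to compound; growth scored against vehicle-only wells.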

[9] = NCI Yeast Anticancer Drug Screen. Data for the CLN2oe strain (AID 163);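 note: 0% = growth of vehicle-only control cultures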; conditions: S. cerevisiae CLN2oe strain, stronger effect = higher value
Method in brief: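 Inhibition relative to vehicle-treated yeast is reported. Cells: strain with genetic alteration in cell-cycle control, grown with compound.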

[10] = NCI Yeast Anticancer Drug Screen. Data for the cln2 rad14 strain (AID 165);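 note: 0% = growth equal to vehicle treated cultures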; conditions: S. cerevisiae cln2 rad14 strain, stronger effect = higher value
Method in brief: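 Each compound was tested on cln2 rad14 yeast. Inhibition of growth was calculated against vehicle-exposed controls.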

[11] = NCI Yeast Anticancer Drug Screen. Data for the bub3 strain (AID 167); conditions: S. cerevisiae bub3 mutant strain, stronger effect = higher value
Method in brief: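 Mutant yeast screening strain plus compound; vehicle-treated cultures serve as the 0% inhibition reference.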

[12] = NCI Yeast Anticancer Drug Screen. Data for the mlh1 strain (AID 171);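 note: 0% = growth of vehicle-treated control cultures of the same strain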; conditions: S. cerevisiae mlh1 strain growth inhibition, stronger effect = higher value
Method in brief: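 Vehicle-normalised growth inhibition of a repair- or checkpoint-altered yeast strain following compound treatment.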

[13] = NCI Yeast Anticancer Drug Screen. Data for the sgs1 strain (AID 173);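 note: 0% = growth of vehicle-only control cultures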; conditions: S. cerevisiae sgs1 mutant, stronger effect = higher value
Method in brief: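 Screen format: yeast with repair or checkpoint alterations, compound exposure, growth read relative to vehicle.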

[14] = NCI Yeast Anticancer Drug Screen. Data for the mlh1 rad18 strain (AID 175); conditions: S. cerevisiae mlh1 rad18 strain growth inhibition, stronger effect = higher value
Method in brief: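 Vehicle-treated cultures served as the reference for growth inhibition in a yeast strain carrying DNA damage repair alterations exposed to each compound.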

[15] = NCI Yeast Anticancer Drug Screen. Data for the wt2 strain (AID 169); conditions: S. cerevisiae wt2 strain growth inhibition, stronger effect = higher value
Method in brief: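 Inhibition of yeast growth was determined after compound treatment, normalised to controls receiving only vehicle.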

[16] = NCI Yeast Anticancer Drug Screen. Data for the rad18 strain (AID 177); conditions: S. cerevisiae rad18 mutant growth inhibition, stronger effect = higher value
Method in brief: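 Test articles were incubated with altered yeast defective in DNA damage repair. Results are given as inhibition of growth versus vehicle.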

[17] = at 5.0 µM (retest, dose inferred, filed as 0.5)
[18] = at 50.0 µM (retest, dose inferred, filed as 5.0)

Measured: growth inhibition

O=C1/C(=C/c2ccc(Cl)c(Cl)c2)CNC/C1=C\c1ccc(Cl)c(Cl)c1
active: [1]; at 33.0 µM 76% | [1]; at 100.0 µM 93% | [2]; at 100.0 µM 95% | [4]; at 100.0 µM 94% | [5]; at 100.0 µM 95% | [6]; at 33.0 µM 74% | [6]; [18] 74% | [6]; at 50.0 µM 89.8% | [6]; at 100.0 µM 93% | [7]; at 100.0 µM 92% | [8]; at 50.0 µM 89.6% | [9]; at 100.0 µM 79% | [10]; at 50.0 µM 90.4% | [11]; [18] 82% | [11]; at 50.0 µM 91.8% | [11]; at 100.0 µM 92% | [12]; at 100.0 µM 94% | [13]; at 33.0 µM 78% | [13]; at 100.0 µM 94% | [14]; [18] 86% | [14]; at 50.0 µM 90.3%
inactive: [1]; at 1.2 µM 22% | [1]; at 3.7 µM 22% | [1]; at 11.0 µM 27% | [2]; at 1.2 µM 28% | [2]; at 3.7 µM 25% | [2]; at 11.0 µM 29% | [2]; at 33.0 µM 63% | [3]; at 1.2 µM 14% | [3]; at 3.7 µM 27% | [3]; at 11.0 µM 19% | [3]; at 33.0 µM 32% | [3]; at 100.0 µM 32% | [4]; at 1.2 µM 5% | [4]; at 3.7 µM 13% | [4]; at 11.0 µM 35% | [4]; at 33.0 µM 69% | [5]; at 1.2 µM 12% | [5]; at 3.7 µM 20% | [5]; [17] 19% | [5]; at 11.0 µM 29% | [5]; at 33.0 µM 68% | [5]; [18] 62% | [5]; at 50.0 µM 50% | [6]; at 1.2 µM 25% | [6]; at 3.7 µM 23% | [6]; [17] -9% | [6]; at 11.0 µM 41% | [7]; at 1.2 µM 7% | [7]; at 3.7 µM 8% | [7]; at 11.0 µM 20% | [7]; at 33.0 µM 52% | [8]; [17] 27% | [8]; [18] 66% | [9]; at 1.2 µM 15% | [9]; at 3.7 µM 7% | [9]; at 11.0 µM 29% | [9]; at 33.0 µM 48% | [10]; [17] 10% | [10]; [18] 42% | [11]; at 1.2 µM -8% | [11]; at 3.7 µM -9% | [11]; [17] 20% | [11]; at 11.0 µM 13% | [11]; at 33.0 µM 69% | [12]; at 1.2 µM 5% | [12]; at 3.7 µM 13% | [12]; at 11.0 µM 35% | [12]; at 33.0 µM 69% | [13]; at 1.2 µM 29% | [13]; at 3.7 µM 33% | [13]; at 11.0 µM 49% | [14]; [17] 6%

COc1ccc2nc3cccc([N+](=O)[O-])c3c(NCCCCCC(=O)O)c2c1
active: [1]; at 1.2 µM 87% | [1]; at 3.7 µM 96% | [1]; at 11.0 µM 97% | [1]; at 33.0 µM 98% | [1]; at 100.0 µM 98% | [2]; at 11.0 µM 93% | [2]; at 33.0 µM 98% | [2]; at 100.0 µM 98% | [3]; at 3.7 µM 81% | [3]; at 11.0 µM 95% | [3]; at 33.0 µM 97% | [3]; at 100.0 µM 98% | [4]; at 11.0 µM 91% | [4]; at 33.0 µM 97% | [4]; at 100.0 µM 99% | [5]; at 1.2 µM 84% | [5]; at 3.7 µM 94% | [5]; [17] 97% | [5]; at 11.0 µM 96% | [5]; at 33.0 µM 97% | [5]; [18] 98% | [5]; at 50.0 µM 87% | [5]; at 100.0 µM 97% | [6]; at 3.7 µM 96% | [6]; [17] 96% | [6]; at 11.0 µM 97% | [6]; at 33.0 µM 98% | [6]; [18] 99% | [6]; at 50.0 µM 91% | [6]; at 100.0 µM 99% | [7]; at 1.2 µM 96% | [7]; at 3.7 µM 99% | [7]; at 11.0 µM 99% | [7]; at 33.0 µM 99% | [7]; at 100.0 µM 99% | [8]; [17] 95% | [8]; [18] 99% | [8]; at 50.0 µM 82.7% | [10]; [17] 99% | [10]; [18] 99% | [10]; at 50.0 µM 88.8% | [11]; at 11.0 µM 96% | [11]; at 33.0 µM 97% | [11]; [18] 99% | [11]; at 50.0 µM 87.2% | [11]; at 100.0 µM 99% | [15]; at 11.0 µM 94% | [15]; at 33.0 µM 97% | [15]; at 100.0 µM 99% | [12]; at 11.0 µM 94% | [12]; at 33.0 µM 97% | [12]; at 100.0 µM 98% | [13]; at 1.2 µM 90% | [13]; at 3.7 µM 93% | [13]; at 11.0 µM 98% | [13]; at 33.0 µM 98% | [13]; at 100.0 µM 98% | [14]; [17] 97% | [14]; [18] 98% | [14]; at 50.0 µM 82.6%
inactive: [2]; at 1.2 µM 2% | [2]; at 3.7 µM 29% | [3]; at 1.2 µM 38% | [4]; at 1.2 µM 0% | [4]; at 3.7 µM 26% | [6]; at 1.2 µM 63% | [11]; at 1.2 µM -11% | [11]; at 3.7 µM 34% | [11]; [17] 2% | [15]; at 1.2 µM 6% | [15]; at 3.7 µM 42% | [12]; at 1.2 µM 23% | [12]; at 3.7 µM 63%

Cc1cc2nc3ccccc3n2c2ccccc12
inactive: [1]; at 1.2 µM -33% | [1]; at 3.7 µM -33% | [1]; at 11.0 µM -56% | [1]; at 33.0 µM -11% | [1]; at 100.0 µM 41% | [2]; at 1.2 µM -53% | [2]; at 3.7 µM -48% | [2]; at 11.0 µM -39% | [2]; at 33.0 µM -31% | [2]; at 100.0 µM -8% | [3]; at 1.2 µM -49% | [3]; at 3.7 µM -24% | [3]; at 11.0 µM -21% | [3]; at 33.0 µM 28% | [3]; at 100.0 µM 63% | [4]; at 1.2 µM -25% | [4]; at 3.7 µM 4% | [4]; at 11.0 µM 6% | [4]; at 33.0 µM 37% | [4]; at 100.0 µM 61% | [5]; at 1.2 µM 2% | [5]; at 3.7 µM -7% | [5]; [17] 0% | [5]; at 11.0 µM 5% | [5]; at 33.0 µM 64% | [5]; at 50.0 µM 41% | [6]; at 1.2 µM -45% | [6]; at 3.7 µM -45% | [6]; [17] -11% | [6]; at 11.0 µM -41% | [6]; at 33.0 µM -30% | [6]; [18] 39% | [6]; at 50.0 µM 56.1% | [6]; at 100.0 µM 8% | [7]; at 1.2 µM -21% | [7]; at 3.7 µM -37% | [7]; at 11.0 µM -36% | [7]; at 33.0 µM -23% | [7]; at 100.0 µM 35% | [8]; [17] -10% | [8]; [18] 29% | [8]; at 50.0 µM 66.7% | [9]; at 1.2 µM -32% | [9]; at 3.7 µM -24% | [9]; at 11.0 µM -30% | [9]; at 33.0 µM -7% | [9]; at 100.0 µM 37% | [10]; [17] 2% | [10]; [18] 60% | [10]; at 50.0 µM 52.6% | [11]; at 1.2 µM -15% | [11]; at 3.7 µM -7% | [11]; [17] 5% | [11]; at 11.0 µM -6% | [11]; at 33.0 µM 5% | [11]; [18] 50% | [11]; at 50.0 µM 69% | [11]; at 100.0 µM 44% | [12]; at 1.2 µM -33% | [12]; at 3.7 µM -27% | [12]; at 11.0 µM -7% | [12]; at 33.0 µM 53% | [13]; at 1.2 µM -43% | [13]; at 3.7 µM -35% | [13]; at 11.0 µM -40% | [13]; at 33.0 µM -29% | [13]; at 100.0 µM -13% | [14]; [17] 6% | [14]; at 50.0 µM 65.9% | [16]; at 1.2 µM -24% | [16]; at 3.7 µM -23% | [16]; at 11.0 µM -10% | [16]; at 33.0 µM -8% | [16]; at 100.0 µM 29%
active: [5]; [18] 86% | [5]; at 100.0 µM 91% | [12]; at 100.0 µM 80% | [14]; [18] 78%
